Our source for the Potency values is PubChem BioAssay AID1347139 (National Center for Advancing Translational Sciences (NCATS), 2019).

This is one part of the list. Inconclusive results are not listed. Calls of active or inactive are those of the source. Calls come from the whole dose curve; as a rule, active = well fitted inhibition curve with a large enough effect; inconclusive = small, poorly fitted or top-dose-only effect; inactive = no such curve, though single readings can be large or run the other way.

The nature of the assay: qHTS of pediatric cancer cell lines to identify multiple opportunities for drug repurposing: Orthogonal 3D viability screen for TC32 cells. To be noted: TC32 3D spheroid viability, PI/Hoechst imaging, 72 h; series mostly up to 30.7 µM. From the text:
Drug repurposing or repositioning has been offered as a strategy for drug development in oncology programs. This approach has special potential for childhood cancers and other rare or orphan diseases, where the expected return on new drug development has been a disincentive to pharmaceuticals. […] In this project we exploit the poly-pharmacology of drugs to discover new indications via phenotypic screening of a panel of 19 well-characterized cell lines derived from solid tumors seen in children and adolescents. The goal is to identify approved drugs with previously unrecognized anticancer properties that has the potential to reveal new mechanisms and biological processes involved in carcinogenesis or drug resistance. We employed a titration-based paradigm (quantitative high-throughput screening or qHTS), where all compounds were tested at multiple concentrations for their effect on cell viability. Concentration-response curves (CRCs) were derived directly from the primary screen, and both potency and efficacy values were used to identify compounds with robust bioactivity profiles. […] These two assays will be used to validate active compounds and assess the correlation of compound's potency in 2D vs 3D cultures on selected cell lines. Assay Submitter: Nathalia J. Martinez, National Center for Advancing Translational Sciences, National Institutes of Health, Rockville, MD, USA; email: natalia.martinez@nih.gov Shen, M et al. Quantitative high-throughput phenotypic screening of pediatric cancer cell lines identifies multiple opportunities for drug repurposing. Oncotarget 2017 Dec 19;9(4):4758-4772. PMID 29435139.
The cells were obtained from University of North Carolina (UNC), Pediatric Preclinical Testing Program (PPT), and Coriell Institute (CI). qHTS viability in 3D culture: Cells were assayed in phenol red-free growth media at a density of 1,000 cells/well, with the exception of Daoy, and SH-N-SH which were assayed at 1,500 cells/ well. Thirty muL of cells were dispensed into 384-well, ULA, round bottom plates (Corning) using a Multidrop dispenser. Plates were spun down at 1,000 rpm for 1 min and incubated at 37 degrees C, 5% CO2, under a humidified atmosphere for either 24 (Daoy) or 48 hours (all other cell lines) to allow spheroid formation. Ninety-two nanoliter of compounds and controls (neutral control DMSO or positive control bortezomib at final concentrations of 0.5 µM) were subsequently transferred via GNF Pintool. Plates were sealed using a breathable seal (Diversified Biotech, Dedham, MA) and incubated for 72 hours at 37 degrees C. Spheroid viability was first determined by high-content imaging using Hoechst 33342 and Propidium Iodide (PI, ThermoFisher Scientific), followed by addition of CellTiter-Glo 3D (Promega). Specifically, 3 µL/well of PBS containing a 1:500 dilution of both dyes was dispensed using Multidrop. Dyes were incubated for 1 hour before imaging using the Celigo Image Cytometer. Then, 20 µl of CellTiter-Glo 3D were added per well. Plates were incubated for 30 min at RT on a VWR microplate shaker (300 rpm) and analyzed for luminescence intensity using a ViewLux High-throughput CCD imager equipped with clear filters. Image analysis was done using the Celigo Tumorsphere 1+2+3 application software as previously described. […] The data were exported to Excel, and the average fluorescent intensities were used to calculate the ratio of PI over Hoechst, which was used to quantify viability. […]
On to `CC[C@]1(O)C[C@@H]2CN(CCc3c([nH]c4ccccc34)[C@@](C(=O)OC)(c3cc4c(cc3OC)N(C)[C@H]3[C@@](O)(C(=O)OC)[C@H](OC(C)=O)[C@]5(CC)C=CCN6CC[C@]43[C@@H]65)C2)C1`, for which the Potency is 0.0323 µM (active). Then `COC(=O)Nc1nc2ccc(Sc3ccccc3)cc2[nH]1`, with 0.81 µM (active); and `CC[C@H]1CN2CCc3cc(OC)c(OC)cc3[C@@H]2C[C@@H]1C[C@H]1NCCc2cc(OC)c(OC)cc21`, with 0.323 µM (active).

Turning to `CC(NCc1ccc2c(c1)nc(NC(=O)c1ccc(-c3cn[nH]c3)s1)n2CC(C)(C)O)C(C)(C)C` (stereo not given), the Potency was 1.62 µM (active). Then `C=C1C(=CC=C2CCC[C@]3(C)[C@@H]([C@H](C)C=C[C@H](C)C(C)C)CC[C@@H]23)C[C@@H](O)C[C@@H]1O`, with “inactive”.
